In all, about 25,000 sequences were measured (“ln(normalized median fluorescence intensity)”: median about 7.1, highest 2% from about 10 on). This excerpt belongs to a sample that is enriched for the highest values.
Tested on: PfSIP2 AP2 domain 1 (GST-tagged)
Test: gcPBM binding intensity (ln(normalized median fluorescence intensity)); higher = stronger DNA binding
Method in brief: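 Probes on an Agilent 4 × 180k array were primer-extended, double-stranded and 36 bp long, taken from intergenic genomic regions, with negative controls added. GST-tagged P. falciparum DNA-binding domains from E. coli, about 25 μg on average, were applied to the array for 1 h in 1× PBS containing 1% milk, 0.2 mg/ml BSA, 0.5% salmon testes DNA and 0.03% Triton X-100. Binding intensity, obtained after Alexa488 anti-GST antibody detection and a 488 nm scan, is the highest Masliner-normalised natural-log median intensity across replicate spots of either probe orientation.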

Sequence	gcPBM binding intensity (ln)
ATAAACATATAAAAAGTGCATATTCATATATCTACT	8.7
ATAAATAAATGGTGTTGTACTCTATTATATATATAT [XGTACX_site7835]	8.66
TCTATTAACTGATGTGCATGTTATAACCTAGAAGTA [TGCATGCA_site359]	7.42
GAAGTAGATGGAAAAGTGCACTGTAATGGTTATATT	10.3
TTATAATATTAATGTGCACACAATTAAAATATTATA [CACACA_site2046]	9.4
TGGGCACCCATATACACACACAAATACAATGATAAA [CACACA_site4762]	8.64
AGAAATAAGAAATATACACACATATATATATATATA [CACACA_site2808]	9.79
TGCGGAAATAAGTGCACACATAGATATATGTATTTT [CACACA_site3689]	10.8
TTAATTTATAAAAACACACACAGGTAAAAAGGTGCA [CACACA_site1177]	9.31
ATTTATATAAAGAATGTACACACAGAAATGCACCCA [CACACA_site8715]	11.8
TATGTACACCCATATACACACCTCTATAATATATAT [CACACA_site4563]	7.29
TTTTGTTCATACAAATTGGAACAAGACAAAAATATA [XGTACX_negctrl_site327]	7.16
AGAAATGAAATATACACACATACATATATACATATA [CACACA_site4033]	7.21
CTGTCTGCAGATATGGTGCATTTGTAAGATCTTACA [GTGCAC_site9870]	10.4
ACATGAATATATACACGTACATATATACATATATAT [XGTACX_site5872]	7.42
AATATATGTAAATGGACACACACATATATATATATA [CACACA_site9220]	9.61
TAAAGAAATAAATACATACACACATATATATATATA [CACACA_site3363]	9.69
AACAACAACTAATATGCACACATTTAAAAACAAAAT [CACACA_site2440]	7.5
TGTAATATGAAATGTGTACACACGCACCCACAAAAA [CACACA_site8948]	10.9
ATATTTTATAATTTTACACACCATATAAAATAATTC [CACACA_site2797]	7.16
ACATTAAGACACATTGCACACGTGCACCCATAGAAA [CACACA_site8029]	12
AAAAAAAAAAAGTGCACACATAAAAATATGATCTAA [CACACA_site572]	11.5
TTCTATATTATATATGCATGTGTTATTCTTATTTTC [TGCATGCA_site92]	7.15
ATATGTACAAGTTATACACACATGTACAGTTATATA [CACACA_site6706]	7.11

Sequence	gcPBM binding intensity (ln)
TATGGAATAAATTTATCCATACATCTTATAACATAT [XGTACX_negctrl_site500]	6.78
ACCATATAAAGTTAGGTGCATTTGTATGTATCTTAC	9.18
ATCATAAATTATTATACACACAATACGTGACCTATT [CACACA_site1906]	7.06
TCCCTGATGTTATTTAATATACCATAAAAAAAAAAA [CACACA_negctrl_site1472]	7.22
GTCCTCATCCACTATGCACACAAAAAAGAAATACAC [CACACA_site9131]	8.48
ATATATATATATATATGTACATATATTTGTAATGTC [XGTACX_site8074]	9.37
TGATTCTAACTTATGGTGCAACATTATGGACACCGT	10.7
GTTGTGTAATTCGTAACACACATAAAATATATATAA [CACACA_site6059]	6.97
TATTATATATATGCACGTACAAAAATAATAAAGGTA [XGTACX_site3506]	7.71
TTTTTTTCAATATTTGCACACGATTAAAATATTTAA [CACACA_site5266]	7.28
TTATTAAATTCATAAGTGCATTTATGATTAATTTTT [GTGCAC_site9749]	9.08
ATAATTCCATAAAATAGACACACGAATGTATAATAT [CACACA_site477]	7
AAAAATAAAGAAACAGGTACGCATATATTAAGATAT [XGTACX_site8097]	7
TTTTTTTTTTTTTTATGTACACATCTAAAAAAAAGG [XGTACX_site2067]	7.43
GCAAGGTCCACACTGGTGCATTAAAAATAAAATATA [GTGCAC_site9956]	10.4
TTTTTTTTTTTTCACGTGCACTATACATATAAGTAA	10.5
TTAAAATGAAGAAGTGCACACATATATATATTTATA [CACACA_site8063]	10.4
GACTGAACAACATAATGTACATTTATAAGTATATAT [XGTACX_site3813]	7.15
TTTTTATTTTATAATATATTCCTTTTCCTTTCTTTC [CACACA_negctrl_site245]	6.64
TTTGTAACTTCTTTCACACATATATATATATATATA [CACACA_site5603]	9.76
TGAATTATAAATTATAGTACTTTATAATATGAACAT [XGTACX_site2317]	6.81
ATATGAAAGGTGTACACACGCACACCCAAAAAAATA [CACACA_site2911]	7.93
TGATCAAATAAGTTTGCATGTCAACAATGCATATAT [TGCATGCA_site1025]	7.19
TTTGTAGTTTGCACATGTACACATTTCAAAATAAAG [XGTACX_site7568]	7.49

Sequence	gcPBM binding intensity (ln)
TTTTATATTTTAAGAGTGCATTTTATATCTTTTTCT	8.74
CGCGCACCCAGACACACACACACACCCATATATATA [CACACA_site2203]	10.8
TTGTTATTCCACCGTTGTACAGTTATATACATACAC [XGTACX_site8296]	7.31
CATTTTTCTATATGTGCATGTAAGATAAGAATAATT [TGCATGCA_site107]	8.22
ACTTGTTTTCAATGTAAAATACAATTTTCATTTATT [CACACA_negctrl_site435]	7.08
TGTGCGGAAATAAGTGCACACATAGATATATGTATT [CACACA_site9227]	10.8
ATTATAAAAATATCGTGTACATATTTTTTAAAATAA [XGTACX_site5072]	7.12
TACTATATCGATACCAGTACAGATTTATAAATAATA [XGTACX_site7491]	6.94
AATAATGAATTGAAATGTACATATTTTTATTAATAC [XGTACX_site8899]	7.15
TTTTTTTTTGTTATGTTGCACTTTGCCATATTATTA [GTGCAC_site9844]	7.93
ATTATTTTTTTTGAAGTGCAATATTATTTTTAATCA	8.2
TATTATTAATATGTATGGTTGTAATCTGTGTCTCCT [TGCATGCA_negctrl_site190]	7.12
TACTTTTATATGAATACACACAGGAATATAAATATG [CACACA_site7647]	7.2
TTCATTTTATTTTAAGTGCATATTTTTATTTTTTTG	8.27
ATATATATATATATAGTGCATAATGTTTTAATAGAT	9.54
CATGAGGTATAAAAGGTGCAAATTAATGAGAACATT	11.1
ATATATAAATATAGCATACACACAAAAAAATAAAAT [CACACA_site2332]	7.11
CATATAAAAATATATGCACACAAATAAAAAATTATA [CACACA_site9210]	7.29
TTTATAAAATATCTTTCACACATTACTATGTATTAT [CACACA_site5148]	6.83
AATAGTCGTGTGCATACACACCTTAACTATAATATA [CACACA_site6636]	7.41
CAGGGCAGGGGGAAGGGTACACATAAAAGAAAATAA [XGTACX_site172]	8.34
AAGTGTATATAAAAATGTACATATTTCGATTTAAAT [XGTACX_site4161]	7.11
TATATATATATAAGTGCACACTGAACCAAGAAAATT [CACACA_site5637]	9.97
CATAACATAAAATAGGTGCACAAAAATTGTAATTGA	11.2

Sequence	gcPBM binding intensity (ln)
ATATAATAACATAACACACACATGTATTTATAGGTG [CACACA_site359]	6.97
TATAAACCCACCTACACACACAACGTAAATGCATTG [CACACA_site2238]	7.01
AAAAATAAAATGATGGTGCACATAAAGTATGGTTAC	11.3
AATATATGCTTTCGTTATATTAAATTCAATTTAATG [GTGCAC_negctrl_site76]	6.95
ATTTTATATACAAAATGTACATATTTATTATATATG [XGTACX_site6732]	6.99
AAAAGTCTCTTTTTAGTGCACATTTTATTTAAATAT	10.2
TTCTTGTTCCTGAAAGTGCATATAACAAAAATAACA [GTGCAC_site9635]	9.52
ATATTTATTTGTTAGTGTACATACATATATATATAT [XGTACX_site1347]	9.24
AAAAAGAATAAATAAATAAATAAATATATATATATA [GTGCAC_negctrl_site584]	9.47
TTGTATCCTTAATGCATGCACCAAATAACAAAAGTA	10.6
TAAAATATTTCAAAGGTGCAATGATAATTTAAGACG [GTGCAC_site9609]	10.4
AGGTATATATTACAAGTGCACTGTAAAATTAAAATT	10.7
TTTTTAATTTTATATACACACATAAAATATATGAAG [CACACA_site3145]	7.01
AGCAAAACAAAAAAATTAAAATTAACATATAATCAT [GTGCAC_negctrl_site393]	6.7
ATTTTGTGTAGTGATGCATGTTATATATATATTTGA [TGCATGCA_site422]	7.33
TATTTGTTTGAATTTTTTTTTTTTTTTTTTTATGTG [CACACA_negctrl_site966]	6.78
AATACAATTTTTAACACACACACAATAATACAGATA [CACACA_site4823]	7.17
AGGTTTTCTTAAATAGTGCATTATAACAAAAATAAA	9.66
ATTTCTTTTGTTATAGTGCATAATATTTATGTACGT	8.59
AAACAAAAAAGAAACACACACTAATTAAATTTTCTT [CACACA_site4746]	6.74
CTTATTTTGTTATAAGTGCATTTTTTAAAATTTCTT	9.64
AAATAATTAGAAATAGTGCACATAATTAAGGGATAC	10.1

From the supplement of paper PMC11417369
